Most compounds without a hit are left out; they make up all but 3% or so of the library.
PPC-1+TRAIL kill – compounds killing PPC-1 cancer cells with TRAIL present, primary screen, TRAIL potentiator project, ATPLite luminescence, uHTS. PPC-1 cells + TRAIL, ATPLite viability luminescence. cell killing (% activity), % at 4 µM or 5 µM. actives 0.41% (n = 220,000). AID 1443, 2008;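 active means cell killing above 50% in the first pass at 4 µM, then a duplicate retest at 5 µM averaging 50% or more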;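 further: plate controls were cells with TRAIL plus DMSO for no effect and medium-only wells lacking cells for full effect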
TRAIL sens C8 – viability loss with TRAIL in NB7+C8 cells, primary screen, TRAIL sensitizer project, cell-based, ATPlite luminescence; inhibition (viability loss, TRAIL sensitization), % at 10 µM; actives 1% (n = 360,000);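 active means compounds causing at least 50% loss of cell viability in the single-dose screen, relative to plate controls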
SENP7 block – SENP7 protease inhibitors, primary screen, biochemical, luminescence, uHTS; AID 434973, 2010; actives 1.5% (n = 330,000); recombinant SENP7, Z-RLRGG-aminoluciferin luminescence, 40 min; Sentrin-specific protease 7 (Homo sapiens), Q9BQF6; inhibition, % at 5 µM;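 active means inhibition above about 50% at the single test dose, limit read from the data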;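 further: plate controls were DMSO with enzyme for no effect and no enzyme buffer wells for full effect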
SENP8 block-1 – human SENP8 protease inhibitors, primary screen, biochemical, fluorescence, Nedd8 protein substrate, uHTS | inhibition, % at 20 µM | recombinant SENP8 | AID 602440, 2012 | Sentrin-specific protease 8 (Homo sapiens), Q96LD8 | actives 0.64% (n = 360,000); in the data active means inhibition mostly above about 40%, no sharp cut-off; inactive means mostly below about 27%
Target sequence (Q96LD8 whole entry, looked up): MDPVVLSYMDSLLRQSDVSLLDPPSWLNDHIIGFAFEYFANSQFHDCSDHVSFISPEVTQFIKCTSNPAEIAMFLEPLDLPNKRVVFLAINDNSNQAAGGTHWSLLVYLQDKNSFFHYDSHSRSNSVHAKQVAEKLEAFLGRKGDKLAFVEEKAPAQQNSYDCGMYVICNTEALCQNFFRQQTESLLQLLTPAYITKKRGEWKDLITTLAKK
SENP8 block-2 – SENP8 protease inhibitors, primary screen, biochemical, luminescence. Sentrin-specific protease 8 (Homo sapiens), Q96LD8. purified SENP8, Z-RLRGG-aminoluciferin cleavage. inhibition, % at 10 µM. actives 1.2% (n = 330,000). AID 2540, 2010; in the data active means inhibition above about 50%
SENP6 inh – SENP6 protease inhibitors, primary screen, biochemical, luminescence, uHTS. Recombinant SENP6 catalytic domain, aminoluciferin luminescence. inhibition, % at 10 µM. Sentrin-specific protease 6 (Homo sapiens), Q9GZR1. actives 1.8% (n = 330,000);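 active means inhibition above about 50% at the single tested dose, limit read from the data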;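 further: plate controls were DMSO wells with enzyme for no effect and DMSO wells lacking enzyme for full effect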
SENP8 inh conf – human SENP8 protease inhibitors, confirmation, biochemical, Nedd8 protein substrate, single concentration. shares compounds with SENP8 block-1. purified SENP8, Nedd8-AMC/pro-Nedd8 cleavage fluorescence, 30 min. inhibition, % at 25 µM. actives 15% (n = 1,400). AID 624319, 2012; in the data active means inhibition mostly above about 39%, no sharp cut-off; inactive means mostly below about 34%
* marks the source's active call; other numbers are inactive results; nt = no result shown.

SMILES | PPC-1+TRAIL kill | TRAIL sens C8 | SENP7 block | SENP8 block-1 | SENP8 block-2 | SENP6 inh | SENP8 inh conf
O=C(CCl)Nc1cccc(S(=O)(=O)NC2=NCCC2)c1 | 22 | 21 | -2 | 46* | -3 | -6 | 10
COc1cccc(C=Nc2ccc3c(c2)OCCO3)c1O | 17 | 6 | -3 | 53* | -25 | -29 | 30
Cc1ccc(Oc2ncccc2C(=O)NC2CCSC2=O)cc1 (centres undefined) | 9 | -3 | -1 | 6 | 1 | -14 | nt
COc1ccc2c(c1)C(=O)N(c1ccccc1OC)C(=O)C2 | 34 | -14 | -17 | 69* | -1 | -3 | 38*
COc1ccc(O)c(C(c2c(C)[nH][nH]c2=O)c2c(C)[nH][nH]c2=O)c1 | -6 | 9 | 4 | 76* | 11 | 15 | 47*
C/C(=N\NC(=O)c1cc(-c2cccc(OC(C)C)c2)nc2ccccc12)c1cccnc1 | nt | 37 | 1 | -153 | 4 | -6 | nt
CC1=NN(c2ccc(C)c(C)c2)C(=O)C1C(c1cccc(O)c1)C1C(=O)N(c2ccc(C)c(C)c2)N=C1C (centres undefined) | 9 | -12 | 32 | 81* | 10 | -1 | 52*
CC(=O)C1=C(C)OC2(O)c3ccccc3C(=O)C12O (centres undefined) | 27 | -13 | 43 | 88* | 23 | 37 | 95*
O=C(Nc1ccc(N2CCCC2)cc1)c1ccc([N+](=O)[O-])cc1Cl | -4 | -1 | -7 | 43* | -4 | -15 | 16
COC(=O)c1cccc(NC(=O)CSc2nnc(-c3ccco3)o2)c1 | nt | -14 | -2 | 4 | -4 | -2 | nt
COc1ccc(CCN2C(=O)CC(NCCc3ccc(S(N)(=O)=O)cc3)C2=O)cc1OC (centres undefined) | 1 | -10 | -2 | 40* | -2 | -2 | 21
CNc1n[nH]c(-c2ccccc2)n1 | nt | -6 | nt | -7 | nt | nt | nt
CC1(C)SC(=S)N(/N=C/c2ccccc2)C1N(O)C(=O)Nc1ccc([N+](=O)[O-])cc1 (centres undefined) | 1 | 2 | 4 | 44* | 1 | -9 | 10
N/C(=N\OC(=O)c1ccccc1[N+](=O)[O-])c1cccnc1 | 44 | -15 | -5 | 25 | -5 | -10 | nt
O=c1c2ccccc2c(C=NCc2ccccn2)c(O)n1-c1ccccc1 | 17 | 10 | -10 | 26* | -5 | 17 | -14
CN1CCC2(CC1)N=C(c1ccc(F)cc1)C(=S)N2C(=O)c1ccccc1 | 22 | -5 | 2 | 55* | 0 | 19 | 39*
O=C(CN1CCN(Cc2ccccc2)CC1)N/N=C/c1ccccc1F | -9 | -6 | -4 | 15 | -2 | -12 | nt
COc1cc(O)c2c(=O)cc(-c3ccccc3)oc2c1 | 0 | 4 | 2 | 53* | -10 | -11 | 5
COc1ccc(Nc2nc(N)nc(CN3CCc4ccccc4C3)n2)cc1 | -19 | -2 | 6 | 44* | 7 | 6 | 29
CC(C)(C)c1ccc(OCC(=O)N2CCN(C=O)CC2)cc1 | 12 | -1 | 4 | 44* | -8 | 7 | 14
CC(=O)O[C@H]1C[C@@]2(O)[C@@H](OC(=O)c3ccccc3)C3[C@@](C)([C@@H](O)C[C@H]4OC[C@@]34OC(C)=O)[C@@H](O)[C@H](OC(C)=O)C(=C1C)C2(C)C (some centres undefined) | nt | 19 | 0 | 43* | -5 | -8 | 15
COc1cccc(S(=O)(=O)N2C[C@H](O)COC[C@H]3O[C@@H](CC(=O)N4CCN(C)CC4)CC[C@@H]32)c1 | nt | -6 | nt | 15 | nt | nt | nt
COc1ccc(NCc2ccc([N+](=O)[O-])s2)c(OC)c1 | 0 | -11 | nt | 57* | nt | nt | 78*
COc1ccc(S(=O)(=O)N2CCN(C(=O)CCCN3C(=O)NC4(CCCC4)C3=O)CC2)cc1 | nt | -2 | -5 | 14 | -7 | -3 | nt
O=C1c2cc([N+](=O)[O-])cc3cc([N+](=O)[O-])cc(c23)C(=O)N1c1ccccn1 | 1 | 8 | nt | 43* | nt | nt | 35
O=C(CCNS(=O)(=O)c1cccc2nsnc12)NCc1ccccc1Cl | -5 | 0 | 0 | 7 | 2 | -15 | nt
